# About 79,000 compounds went through this panel and 15% of them were active in at least one assay; those are over-represented in the sample as a whole. Values without a mark were called inactive. Activity calls are given as the source filed them. Cut-off read from the data, not from the text of the source: active = growth inhibition above about 70%; inactive = the rest.
# Experiment: NCI Yeast Anticancer Drug Screen. Data for the rad50 strain (AID 155);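 note: 0% = growth of vehicle-only cultures of the same strain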
# Details: S. cerevisiae rad50 strain growth inhibition; at 50.0 µM; stronger effect = higher value
# In short: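 Inhibition values express reduced yeast growth in compound-treated cultures relative to vehicle-treated controls.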
row,Structure (SMILES),growth inhibition
1,NC(Cc1ccccc1)=NCC(=O)O,-40.5%
2,CCN(CC)CCC(=O)O[C@H]1CC[C@H](CC(C)[C@H]2CC(=O)C(C)C=C(C)[C@H](OC(=O)CCN(CC)CC)C(OC)C(=O)[C@@H](C)CC(C)/C=C/C=C/C=C(C)C(OC)CC3CC[C@H](C)[C@](O)(O3)C(=O)C(=O)N3CCCCC3C(=O)O2)CC1OC (stereo not given in full),89.6% (active)
3,O=C1c2cc(Cl)ccc2-n2c(noc2=O)C2CSCN12 (stereo not given),-8%
4,Cc1cc(C)c(CSc2cc(N)nc(N)c2N)c(C)c1,15.4%
5,COc1cccc(/C=C\C#N)c1,-23.1%
6,CC(=O)Nc1ccc2ccc3ccccc3c2c1,37%
7,COc1ccccc1/C=C(\S)C(=O)O,-18.9%
8,CCOC(=O)c1ccc(N2C(C#N)c3ccccc3OC2c2ccccc2O)cc1 (stereo not given),5.5%
9,NC(=O)C1CCCN(C2OC(COP(=O)(O)OP(=O)(O)OCC3OC(n4cnc5c(N)ncnc54)C(OP(=O)(O)O)C3O)C(O)C2O)C1 (stereo not given),5.85%
10,N#CCCS(=O)(=O)O,29.1%
11,N#C/C=C\c1ccc(F)cc1,27.1%
12,N#CC(C#N)=C(O)/C(=C/c1ccc(Cl)cc1Cl)NC(=O)c1ccccc1,9.4%
13,C[n+]1cc(N)cc2ccccc21,1.65%
14,CS(=O)(=O)c1ccc(C=O)cc1,12.8%
15,CC1CCCCc2nc3c(c(=O)n21)CCCC3 (stereo not given),9.3%
16,COc1nc(NC2OC(CO)C(O)C(O)C2O)c(/C=N/O)c(=O)n1C (stereo not given),4.55%
17,NC(=S)N/N=C1\C(=O)NC(=O)C1c1ccccc1 (stereo not given),4.75%
18,Cc1cc(C(C)C)cc(C(C)C)c1,-6.25%
19,Cc1[nH]n(C(=N)N)c(=O)c1CCO,-7.15%
20,CC(O)CN(Cc1ccccc1)CC(C)O (stereo not given),8.1%

row,Structure (SMILES),growth inhibition
1,O=C(O)CCCc1ccc(O)cc1,7.1%
2,CCCCCCCCCCCCCCC/C=C\C(=O)O,15.2%
3,CCOC(=O)CCC(NC(=O)OCc1ccccc1)C(=O)NC(CCC(=O)OCC)C(=O)NC(CCC(=O)OCC)C(=O)NC(CCC(=O)OCC)C(=O)NC(CCC(=O)OCC)C(=O)NC(CCC(=O)OCC)C(=O)NC(CCC(=O)OCC)C(=O)OCC (stereo not given),-23.8%
4,COC1=NC2(C)C(C)=C(c3ccccc3)C1(C)c1ccccc12 (stereo not given),-12.2%
5,Cc1cccc(Nc2nnc(Nc3cccc(C)n3)c3ccccc23)n1,-2.15%
6,O=c1cc(-c2ccc(Cl)cc2)oc(-c2ccc(Cl)cc2)c1,5.5%
7,C=CCSC(=S)NC,-6.2%
8,O=C(Cn1c(=O)oc2ccc(C(=O)c3ccccc3Cl)cc21)c1ccc([N+](=O)[O-])cc1,-27.6%
9,CNC(=O)OCc1c(COC(=O)NC)c(C)n(-c2ccccc2)c1C,7.75%
10,COc1ccc(C(C#N)Cc2ccccc2)c([N+](=O)[O-])c1 (stereo not given),17.6%
11,NC(=O)Oc1cccc(OC(N)=O)c1,8.95%
12,CC(=O)Nc1ccc2c(c1)C(=O)c1ccccc1-2,64.1%
13,O=C(O)Cc1cc(Cl)ccc1Cl,-4%
14,O=C(O)CNc1ccccc1.[Cu+2],-38.5%
15,CC1(C)CCCC/C1=N\Nc1ccc([N+](=O)[O-])cc1[N+](=O)[O-],-29.2%
16,Cc1cc(N(CCC#N)CCC#N)ccc1/C=C(\NC(=O)/C=C/c1ccccc1)C(=O)Nc1ccc(Cl)cc1,-7.1%
17,Nc1nc2ccc(Br)cc2s1,9.3%
18,O=C(Cc1ccccc1)N(C(=O)c1ccccc1)c1ccccc1,8.9%
19,CC(C)CCCC(C)C1CCC2(C)C3=C(CCC12C)C1(C)Cc2cnn(-c4ccccc4)c2C(C)(C)C1CC3 (stereo not given),-6.4%
20,O=[N+]([O-])c1cc([N+](=O)[O-])c(/C=C/c2ccccc2Cl)cc1/C=C/c1ccccc1Cl,-10.2%

# Experiment: NCI Yeast Anticancer Drug Screen. Data for the mec2-1 strain (AID 157)
# Details: S. cerevisiae mec2-1 strain, at 50.0 µM, stronger effect = higher value
# In short: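 Mutant yeast (mec2-1) grown with compound; growth inhibition relative to vehicle control reported.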
row,Structure (SMILES),growth inhibition
1,NC(Cc1ccccc1)=NCC(=O)O,-7.9%
2,CCN(CC)CCC(=O)O[C@H]1CC[C@H](CC(C)[C@H]2CC(=O)C(C)C=C(C)[C@H](OC(=O)CCN(CC)CC)C(OC)C(=O)[C@@H](C)CC(C)/C=C/C=C/C=C(C)C(OC)CC3CC[C@H](C)[C@](O)(O3)C(=O)C(=O)N3CCCCC3C(=O)O2)CC1OC (stereo not given in full),91.8% (active)
3,O=C1c2cc(Cl)ccc2-n2c(noc2=O)C2CSCN12 (stereo not given),-10.3%
4,Cc1cc(C)c(CSc2cc(N)nc(N)c2N)c(C)c1,9.3%
5,COc1cccc(/C=C\C#N)c1,-1.3%
6,CC(=O)Nc1ccc2ccc3ccccc3c2c1,9.25%
7,COc1ccccc1/C=C(\S)C(=O)O,-6.9%
8,CCOC(=O)c1ccc(N2C(C#N)c3ccccc3OC2c2ccccc2O)cc1 (stereo not given),2.25%
9,NC(=O)C1CCCN(C2OC(COP(=O)(O)OP(=O)(O)OCC3OC(n4cnc5c(N)ncnc54)C(OP(=O)(O)O)C3O)C(O)C2O)C1 (stereo not given),-15.1%
10,N#CCCS(=O)(=O)O,21.9%
11,N#C/C=C\c1ccc(F)cc1,9.7%
12,N#CC(C#N)=C(O)/C(=C/c1ccc(Cl)cc1Cl)NC(=O)c1ccccc1,1.15%
13,C[n+]1cc(N)cc2ccccc21,-4.9%
14,CS(=O)(=O)c1ccc(C=O)cc1,6%
15,CC1CCCCc2nc3c(c(=O)n21)CCCC3 (stereo not given),-11.8%
16,COc1nc(NC2OC(CO)C(O)C(O)C2O)c(/C=N/O)c(=O)n1C (stereo not given),2.25%
17,NC(=S)N/N=C1\C(=O)NC(=O)C1c1ccccc1 (stereo not given),1.4%
18,Cc1cc(C(C)C)cc(C(C)C)c1,-13.9%
19,Cc1[nH]n(C(=N)N)c(=O)c1CCO,11.6%
20,CC(O)CN(Cc1ccccc1)CC(C)O (stereo not given),28.9%

row,Structure (SMILES),growth inhibition
1,O=C(O)CCCc1ccc(O)cc1,11.7%
2,CCCCCCCCCCCCCCC/C=C\C(=O)O,-5.8%
3,CCOC(=O)CCC(NC(=O)OCc1ccccc1)C(=O)NC(CCC(=O)OCC)C(=O)NC(CCC(=O)OCC)C(=O)NC(CCC(=O)OCC)C(=O)NC(CCC(=O)OCC)C(=O)NC(CCC(=O)OCC)C(=O)NC(CCC(=O)OCC)C(=O)OCC (stereo not given),-16.5%
4,COC1=NC2(C)C(C)=C(c3ccccc3)C1(C)c1ccccc12 (stereo not given),-4.4%
5,Cc1cccc(Nc2nnc(Nc3cccc(C)n3)c3ccccc23)n1,-4.5%
6,O=c1cc(-c2ccc(Cl)cc2)oc(-c2ccc(Cl)cc2)c1,-7.65%
7,C=CCSC(=S)NC,-7.5%
8,O=C(Cn1c(=O)oc2ccc(C(=O)c3ccccc3Cl)cc21)c1ccc([N+](=O)[O-])cc1,-28.3%
9,CNC(=O)OCc1c(COC(=O)NC)c(C)n(-c2ccccc2)c1C,-14.1%
10,COc1ccc(C(C#N)Cc2ccccc2)c([N+](=O)[O-])c1 (stereo not given),-5.75%
11,NC(=O)Oc1cccc(OC(N)=O)c1,-6.25%
12,CC(=O)Nc1ccc2c(c1)C(=O)c1ccccc1-2,16.1%
13,O=C(O)Cc1cc(Cl)ccc1Cl,8.85%
14,O=C(O)CNc1ccccc1.[Cu+2],-28.1%
15,CC1(C)CCCC/C1=N\Nc1ccc([N+](=O)[O-])cc1[N+](=O)[O-],5.2%
16,Cc1cc(N(CCC#N)CCC#N)ccc1/C=C(\NC(=O)/C=C/c1ccccc1)C(=O)Nc1ccc(Cl)cc1,-15.1%
17,Nc1nc2ccc(Br)cc2s1,26.6%
18,O=C(Cc1ccccc1)N(C(=O)c1ccccc1)c1ccccc1,14.5%
19,CC(C)CCCC(C)C1CCC2(C)C3=C(CCC12C)C1(C)Cc2cnn(-c4ccccc4)c2C(C)(C)C1CC3 (stereo not given),-6.05%
20,O=[N+]([O-])c1cc([N+](=O)[O-])c(/C=C/c2ccccc2Cl)cc1/C=C/c1ccccc1Cl,13.4%
